AddAB inh: growth inhibition of E. coli expressing H. pylori AddAB, primary screen, AddAB inhibitor project, absorbance | inhibition, % at 11.9 µM | hit rate 0.29% among 330,000; in the data active = inhibition above about 12%
Tat export inh: E. coli Tat export inhibitors, primary screen, MC4100, TorA-mCherry reporter, fluorescence, single point; inhibition, % at 10 µM; hit rate 0.036% among 340,000;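 active = mean replicate inhibition at least 50% and at least half of replicates individually reaching 50%; inconclusive = only one of the two criteria met; inactive = neither criterion met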;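 also: exported cargo escapes ClpAP degradation while cytoplasmic cargo is degraded and loses fluorescence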
E coli growth-1: E. coli growth inhibition, primary screen, OD600; Escherichia coli growth, 23 h; stronger effect = lower value; OD600 absorbance (no concentration beside the values); hit rate 0.21% among 330,000; AID 1053175, 2014;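 active = OD600 absorbance below the run mean of sample wells minus 3.6 SD, in any replicate, cut at about 0.56 in these data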
E coli growth-2: E. coli V3065 growth inhibition, primary screen, counter-screen for AddAB inhibitor project, absorbance, OD600 | 18 h | inhibition, % at 11.9 µM | hit rate 0.27% among 330,000 | AID 449728, 2010;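 active = inhibition above the campaign's mean inhibition across all tested compounds plus 3 SD, cut at about 9.9% in these data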;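 also: uninfected addAB+ strain grown without phage in ampicillin broth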
phage Ecoli inh: growth loss of phage-infected E. coli, primary screen, RecBCD inhibitor project, absorbance, with phage, HTS | hit rate 0.26% among 360,000 | inhibition, % at 11.9 µM; in the data active = inhibition above about 11%
AddAB conf: growth loss of phage-infected E. coli expressing H. pylori AddAB, confirmation, AddAB inhibitor project, absorbance, E. coli V3065, T4 phage, triplicate; shares compounds with AddAB inh; OD; T4 phage with gene 2 nonsense mutations; inhibition, % at 11.9 µM; hit rate 64% among 880; AID 488942, 2010;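 active = mean inhibition above a set limit taken from the earlier primary screen, cut at about 13% in these data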;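 also: higher means less bacterial growth since AddAB block lets phage replicate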
RecBCD counter: growth loss of RecBCD+ E. coli with mutant T4 phage, counter-screen for AddAB inhibitor project, absorbance, V66 E. coli. OD growth. hit rate 73% among 880. AID 488955, 2010. shares compounds with AddAB inh. inhibition, % at 11.9 µM;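 active = mean inhibition above the mean of solvent-only control wells plus 3 SD, cut at about 4% in these data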;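 also: optical density read after an 18 h incubation at 37 °C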
Bact viability: bacterial viability inhibition counter-screen, confirmation, counter-screen for AddAB inhibitor project, absorbance; inhibition, % at 11.9 µM; AID 488956, 2010; hit rate 35% among 880; absorbance (AddAB counterscreen); shares compounds with AddAB inh; in the data active = inhibition above about 25%
RecBCD conf: growth loss of phage-infected RecBCD+ E. coli, confirmation, RecBCD inhibitor project, absorbance, E. coli V66, T4 gene 2 phage. shares compounds with phage Ecoli inh. E. coli V66 + T4 2- phage, growth OD. inhibition, % at 11.9 µM. hit rate 45% among 890. AID 651982, 2013;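 active = mean inhibition over triplicates exceeding the hit threshold derived in the original primary screen, cut at about 11% in these data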
Ecoli viability: E. coli viability inhibition, counter-screen for RecBCD inhibitor project, absorbance, high throughput. hit rate 29% among 890. shares compounds with phage Ecoli inh. AID 651983, 2013. inhibition, % at 11.9 µM. absorbance (OD) growth; in the data active = inhibition above about 20%;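 also: E. coli strain V66 grown with compound alone and no phage infection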
AddAB counter: growth loss of phage-infected AddAB-carrying E. coli, confirmation, counter-screen for RecBCD inhibitor project, absorbance, E. coli V3065, T4 phage; shares compounds with phage Ecoli inh; hit rate 45% among 890; inhibition, % at 11.9 µM; AID 651984, 2013; E. coli expressing H. pylori AddAB + T4 phage, OD growth; gene 2 mutant T4, recBCD-deleted host;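 active = mean inhibition above the solvent-only control wells' mean plus 3 SD, cut at about 22% in these data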;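 also: higher means less bacterial growth from phage killing when AddAB is blocked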
Large screens that a line does not name were inactive (follow-up assays come after a bar, where shown). Sampled rows, rich in hits. Any-hit rate of the full collection: about 0.5%.

COc1ccc(C=NNC(=O)c2[nH]c3ccc(Br)cc3c2-c2ccccc2)cc1	none (no result: AddAB inh, Tat export inh, E coli growth-2, phage Ecoli inh)
COc1cc(Cc2cc(N)nc(N)n2)cc(OC)c1OC	AddAB inh 101.2, E coli growth-1 0.051, E coli growth-2 101.3, phage Ecoli inh 94.6 | AddAB conf 98.6 | RecBCD counter 99.2 | Bact viability 98.5 | RecBCD conf 103.1 | Ecoli viability 104.5 | AddAB counter 103.1
CN1CCN(c2ccc(NC(=O)c3ccc([N+](=O)[O-])o3)cc2Cl)CC1	AddAB inh 99, E coli growth-1 0.31, E coli growth-2 92, phage Ecoli inh 23 | AddAB conf 98 | RecBCD counter 24 | Bact viability 95 | RecBCD conf 15 | Ecoli viability 20 | AddAB counter 85
Cc1nc(N)nc(N)c1/C=C/C(C)(C)c1ccc(Cl)cc1	E coli growth-1 0.069, phage Ecoli inh 100 (no result: AddAB inh, E coli growth-2) | RecBCD conf 82 | Ecoli viability 89 | AddAB counter 100
Cc1[nH]c(=O)[nH]c(=O)c1C=NNC(=O)C(C)NC(=O)OC(C)(C)C (stereo not drawn)	none (no result: AddAB inh, Tat export inh, E coli growth-2, phage Ecoli inh)
COc1ccc(NC(=O)c2ccc(Br)o2)cc1	none
COC(=O)c1cc(=O)n(CCc2ccc(OC)cc2)c(=Nc2ccc(F)c(Cl)c2)s1	none
CN(C)c1ccc(Nc2nc(N)c3ccccc3n2)cc1	none (no result: E coli growth-1)
O=C(/C=C1\NC2(CCCC2)Cc2ccccc21)C(=O)N/N=C/c1ccccc1O	AddAB inh 15.6, E coli growth-2 12.9, phage Ecoli inh 25.0 (no result: E coli growth-1) | AddAB conf 29.8 | RecBCD counter 24.6 | Bact viability inactive | RecBCD conf 18.6 | Ecoli viability 21.6 | AddAB counter 24.8
CN(C)c1ccc(C=c2c3ccccc3n3c2c2c([n+]3C)CCCC2)cc1	phage Ecoli inh 62 (no result: AddAB inh, E coli growth-1, E coli growth-2) | RecBCD conf 72 | Ecoli viability 97 | AddAB counter 101
Cc1cccc2cc(C#N)c(N3CCOCC3)nc12	none
CC=CC=CC(=O)N1CC2(CC(c3cccc(NC(=O)CC(c4ccccc4)c4ccccc4)c3)=NO2)CC1C(N)=O (stereo not drawn)	none (no result: AddAB inh, Tat export inh, E coli growth-2, phage Ecoli inh)
CC(=O)NC(c1ccc2ccccc2c1)c1ccc2cccnc2c1O (stereo not drawn)	AddAB inh 30, E coli growth-2 27, phage Ecoli inh 24 (no result: E coli growth-1) | AddAB conf 28 | RecBCD counter 22 | Bact viability inactive | RecBCD conf 16 | Ecoli viability 20 | AddAB counter 32
CCOC(=O)CN1C(=O)NC(c2cccc(C(F)(F)F)c2)C(C(=O)OC)C1C (stereo not drawn)	none (no result: AddAB inh, Tat export inh, E coli growth-2, phage Ecoli inh)
CCCCCCCCCC[n+]1cccc2c3ccccc3ccc21	E coli growth-1 0.13, phage Ecoli inh 12 (no result: AddAB inh, E coli growth-2) | RecBCD conf inactive | Ecoli viability inactive | AddAB counter inactive
CCCn1c2ccc(C(C)=NO)cc2c2cc(C(C)=NO)ccc21	none (no result: AddAB inh, Tat export inh, E coli growth-2, phage Ecoli inh)
C[C@H]1[C@H](NC(=O)C(=NOC(C)(C)C(=O)O)c2csc(N)n2)C(=O)N1S(=O)(=O)O	AddAB inh 99.8, E coli growth-2 99.3, phage Ecoli inh 100.0 (no result: E coli growth-1) | AddAB conf 100.3 | RecBCD counter 99.2 | Bact viability 100.6 | RecBCD conf 97.7 | Ecoli viability 98.9 | AddAB counter 100.8
O=C1c2ccccc2NC(c2ccc(-c3ccc(Br)cc3)o2)N1O (stereo not drawn)	AddAB inh 24, E coli growth-2 24, phage Ecoli inh 23 | AddAB conf 19 | RecBCD counter 18 | Bact viability inactive | RecBCD conf 14 | Ecoli viability inactive | AddAB counter inactive
C=CCNC(=S)N1CCN(c2cc3c(cc2F)c(=O)c(C(=O)O)cn3CC)CC1	AddAB inh 100, E coli growth-1 0.076, E coli growth-2 99, phage Ecoli inh 41 | AddAB conf 103 | RecBCD counter 101 | Bact viability 104 | RecBCD conf 103 | Ecoli viability 105 | AddAB counter 104
Cn1c(O)c(/C=N/NC(=O)c2cc3ccccc3cc2O)c2ccccc21	AddAB inh 23, E coli growth-2 25, phage Ecoli inh 22 (no result: E coli growth-1) | AddAB conf 25 | RecBCD counter 25 | Bact viability inactive | RecBCD conf 19 | Ecoli viability 23 | AddAB counter 30
CCn1cc(C(=O)N[C@H](C(=O)O)C(C)C)c(=O)c2cc3c(cc21)OCO3	AddAB inh 59, E coli growth-1 0.069, E coli growth-2 55, phage Ecoli inh 12 | AddAB conf 101 | RecBCD counter 10 | Bact viability 78 | RecBCD conf inactive | Ecoli viability inactive | AddAB counter 52
Clc1cc2cccnc2c2ccccc12	none
COc1ccc(NC(=O)Nc2cccc3c2OC(CN(C)S(=O)(=O)c2ccccc2)C(C)CN(C(C)CO)C3=O)cc1 (stereo not drawn)	none (no result: AddAB inh, Tat export inh, E coli growth-2, phage Ecoli inh)
CCn1cc(C(=O)O)c(=O)c2cc(F)c(N3CCN(C(=S)NC(=O)c4ccccc4C)CC3)cc21	AddAB inh 99, Tat export inh 59, E coli growth-1 0.071, E coli growth-2 100, phage Ecoli inh 97 | AddAB conf 99 | RecBCD counter 101 | Bact viability 100 | RecBCD conf 104 | Ecoli viability 105 | AddAB counter 104
COc1cc2c(cc1OC)-c1nnc(C)n1C(C)(C)C2	none
CC(=O)c1cccc(NC(=O)c2ccc([N+](=O)[O-])o2)c1	AddAB inh 89, E coli growth-1 0.44, E coli growth-2 83, phage Ecoli inh 16 | AddAB conf 101 | RecBCD counter 19 | Bact viability 71 | RecBCD conf inactive | Ecoli viability inactive | AddAB counter 84
CCC(=O)Nc1cccc(C2=NOC3(C2)CC(C(N)=O)N(C(=O)c2ccc(Cl)cc2)C3)c1 (stereo not drawn)	none (no result: AddAB inh, Tat export inh, E coli growth-2, phage Ecoli inh)
CC1(C(=O)N/N=C/c2ccc([N+](=O)[O-])o2)CC1(Br)Br (stereo not drawn)	none (no result: E coli growth-1)
COc1ccc(NC(=O)c2ccc([N+](=O)[O-])o2)cc1	AddAB inh 58, E coli growth-1 0.47, E coli growth-2 80, phage Ecoli inh 19 | AddAB conf 100 | RecBCD counter 17 | Bact viability 46 | RecBCD conf 15 | Ecoli viability inactive | AddAB counter 100
Oc1ccc(N=Nc2ccc3c(c2)OCCO3)c2ncccc12	AddAB inh 13, phage Ecoli inh 11 | AddAB conf 13 | RecBCD counter 9.6 | Bact viability inactive | RecBCD conf inactive | Ecoli viability inactive | AddAB counter inactive

Screening results: PubChem, several laboratories
